Laboratory results from PubChem BioAssay (Tox21).
Inconclusive results are not listed. Entries that show only a call come without a potency. Unmarked numbers belong to inactive results. The source made the active and inactive calls. Calls come from the whole dose curve; as a rule, active = well fitted cell-killing curve with a large enough effect in the repeat runs; inconclusive = weak or mixed curves; inactive = flat fitted curve, though single readings scatter.

assay: qHTS RealTime-Glo MT Cell Viability Assay in HepG2 cells - 16 hour (AID 1224885); conditions: RealTime-Glo luminescence; series mostly up to 76.8 µM; note: nearly all actives have a fitted effect of over 50% in size
Source text: U.S. Tox21 Program National Center for Advancing Translational Sciences [NCATS] NIH Chemical Genomics Center [NCGC] U.S. Environmental Protection Agency [EPA] National Institutes of Environmental Health Sciences [NIEHS] National Toxicology Program [NTP] U.S. Food and Drug Administration [FDA] Tox21 Assay Overview: Measure of cell viability is critical in the cell-base assay. Analysis of cell viability is necessary for the characterization of cell responses to cytotoxic drugs and environmental stress. A RealTime-Glo MT Cell Viability Assay to monitor cell viability in real time of continues cell culture during 40 hours of compound treatment was used to screen Tox21 10K library compounds in HepG2 cells. The RealTime-Glo MT Cell Viability Assay is a nonlytic, homogeneous, bioluminescent method to measure cell viability in real time using a simple, plate-based method. The assay involves adding NanoLuc luciferase and a cell-permeant prosubstrate to cells in culture. Viable cells reduce the proprietary prosubstrate to generate a substrate for NanoLuc luciferase. This substrate diffuses from cells into the surrounding culture medium, where it is rapidly used by the NanoLuc Enzyme to produce a luminescent signal. The signal correlates with the number of viable cells, making the assay well suited for cytotoxicity studies.
Tox21 Assay Protocol Summary: The mixture of HepG2 cell suspension and reagents were dispensed at 600cells/6 ul/well in 1536-well tissue culture treated black solid bottom plates using a Multidrop dispenser. After the assay plates were incubated at a 37 C/5% CO2 incubator for 5 hours, 23 nL of compounds dissolved in DMSO, positive and negative controls was transferred to the assay plate by a pintool work station. The plates were incubated at 37 C for 40 hours. The luminescence intensity were measured at 0h, 8h, 16h, 24h, 32h and 40h time points using ViewLux plate reader during compound treatment.
Potency is the fitted concentration of half-maximal effect.

SMILES | Potency | activity change, negative = cytotoxic
CCCCCCCCCCC(=O)O | inactive | –
C/C=C(/C(=C/C)c1ccc(O)cc1)c1ccc(O)cc1 | inactive | –
Cc1cccc(N(C)C(=S)Oc2ccc3c(c2)CCC3)c1 | inactive | –
FC(F)(F)c1ccccc1Cl | inactive | –
OCCOCC#CCOCCO | inactive | –
C=C(C)[C@@H]1CCC2=CCC[C@@H](C)[C@]2(C)C1 | inactive | –
NC(=O)c1ccncc1 | inactive | –
CC(C)=CCC/C(C)=C/CC/C(C)=C/CCC(=O)OC/C=C(\C)CCC=C(C)C | inactive | –
CC1(C)[C@H](C(=O)O)N2C(=O)C[C@H]2S1(=O)=O | inactive | –
CC(C)(c1ccccc1)c1ccccc1 | inactive | –
CC(C)=CC(=O)C=C(C)C | inactive | –
OC1(c2ccccc2)CCNCC1 | inactive | –
O=C(OCC(O)CO)c1ccccc1Nc1ccnc2cc(Cl)ccc12 (stereo not given) | inactive | –
CC1=C(Br)C(=O)C(Br)=C/C1=C(/c1ccccc1S(=O)(=O)O)c1cc(Br)c(O)c(Br)c1C | inactive | –
COC(=O)CS | inactive | –
CCOC(=O)c1ccc(O)c(O)c1 | inactive | –
O=c1[nH]ncc2ccccc12 | inactive | –
C=COCC(C)C | inactive | –
CC(C)(C)CC(=O)OCC(=O)[C@@]1(O)CC[C@H]2[C@@H]3CCC4=CC(=O)C=C[C@]4(C)[C@H]3[C@@H](O)C[C@@]21C | inactive | –
Cc1cc(=O)c2c(O)c3c(O)cc(=O)c4c3c3c(cc(O)c1c23)C(C)(C)C=4O | – | -19% [at 15.8 µM]

SMILES | Potency | activity change, negative = cytotoxic
Cc1cc2c(OCC(CNC(C)(C)C)OC(=O)c3ccccc3)cccc2[nH]1 (stereo not given) | inactive | –
Cc1c(C)c2c(c(C)c1OC(=O)CCC(=O)OCCO)CC[C@@](C)(CCC[C@H](C)CCC[C@H](C)CCCC(C)C)O2 | inactive | –
Oc1ccc(Cl)c2cccnc12 | inactive | –
NNC(=O)CP(=O)(c1ccccc1)c1ccccc1 | inactive | –
CC1=Nc2ccc3ccccc3c2C1(C)C | inactive | –
CCCC(=O)C(=O)O | inactive | –
CC(C)c1nc(CN(C)C(=O)N[C@H](C(=O)N[C@@H](Cc2ccccc2)C[C@H](O)[C@H](Cc2ccccc2)NC(=O)OCc2cncs2)C(C)C)cs1 | inactive | –
CCn1cc(C(=O)O)c(=O)c2cc(F)c(N3CCNCC3)cc21 | inactive | –
C1COC1 | inactive | –
CCCCCCNC(=O)n1cc(F)c(=O)[nH]c1=O | inactive | –
CCC(C)COC(=O)CC(C)C (stereo not given) | inactive | –
C=C1CCC2CC1C2(C)C (stereo not given) | inactive | –
O=C(O)C[C@H](NC(=O)OCc1ccccc1)C(=O)O | inactive | –
C=C(C)C(=O)OCCOCCOC(=O)C(=C)C | inactive | –
C=C(C)CCCC(C)CCO (stereo not given) | inactive | –
O=C1c2ccccc2C(=O)C1c1ccc(Br)cc1 | inactive | –
Oc1cc2c(cc1O)[C@H]1c3ccc(O)c(O)c3OC[C@@]1(O)C2 | 44.2 µM (active) | –
CCC(C)COC(C)=O (stereo not given) | inactive | –
COC(=O)CCS | inactive | –
CCC1(CO)COCOC1 | inactive | –
